Measured potencies and affinities stand elsewhere. Values without a mark were called inactive. No rule for the calls is given here.
Experiment: cytotoxicity in OVCAR4 cells, dose response, cytotoxicity control for PAX8 inhibitor project, cell-based, plate reader, dry powder, SA11 (AID 743150)
Conditions: series mostly up to 35 µM; activity change, negative = cytotoxicity: at the top concentration

Row | SMILES | activity change, negative = cytotoxicity
1 | C[C@@H]1CN([C@@H](C)CO)S(=O)(=O)c2ccc(C#Cc3ccncc3)cc2O[C@H]1CN(C)C(=O)Nc1ccc2c(c1)OCO2 | -32.7%
2 | C[C@@H]1CN([C@@H](C)CO)S(=O)(=O)c2ccc(C#C[C@@H](C)O)cc2O[C@H]1CN(C)Cc1ccc(-c2ccccc2)cc1 | 16.7%
3 | CC(C)c1cc(C(=O)OCC(=O)N2CCN(C(=O)c3ccco3)CC2)c(O)c(C(C)C)c1 | 30.7% [at 50 µM]
4 | COc1ccccc1C#Cc1ccc([C@H]2[C@@H](CO)N(C(=O)C3CCCC3)[C@H]2C#N)cc1 | -21.2%
5 | C[C@H](CO)N1C[C@H](C)[C@@H](CN(C)Cc2ccc(-c3ccccc3)cc2)Oc2ccc(NS(=O)(=O)c3ccccc3)cc2CC1=O | -18.8%
6 | C[C@H](CO)N1C[C@H](C)[C@@H](CN(C)S(=O)(=O)c2ccc(-c3ccccc3)cc2)OCc2cn(nn2)CCCC1=O | 16.7%
7 | CCCC#Cc1ccc([C@@H]2[C@@H](C#N)N(C(=O)C3CCCCC3)[C@H]2CO)cc1 | 7.79%
8 | COc1cccc(C#Cc2ccc([C@@H]3[C@@H](C#N)N(C(=O)C4CCCCC4)[C@@H]3CO)cc2)c1 | -5.64%
9 | COc1ccc(S(=O)(=O)N2CCCCN3[C@H](CO)[C@H](c4ccc(C#CC(C)C)cc4)[C@H]3C2)cc1 | 12.5%
10 | CCCC#Cc1ccc([C@@H]2[C@H](C#N)N(S(=O)(=O)c3cccc(F)c3)[C@H]2CO)cc1 | -6.39%
11 | C[C@H](CO)N1C[C@H](C)[C@@H](CN(C)S(=O)(=O)c2ccc(Cl)cc2)OCCCC[C@H](C)Oc2ccc(NS(=O)(=O)c3ccccc3)cc2C1=O | -9.96%
12 | Cc1ccc(S(=O)(=O)Nc2ccc3c(c2)C(=O)N([C@@H](C)CO)C[C@H](C)[C@@H](CN(C)C(=O)Nc2cccc4ccccc24)OCCCC[C@@H](C)O3)cc1 | -17.1%
13 | O=C(C[C@@H]1C[C@H]2c3cc(NS(=O)(=O)c4ccc(F)cc4)ccc3O[C@H]2[C@H](CO)O1)NCc1ccc(Cl)cc1 | -45.6%
14 | COc1cccc(C#Cc2ccc([C@H]3[C@@H](C#N)N(C(=O)c4ccccn4)[C@@H]3CO)cc2)c1 | 28.9%
15 | CN(C)CCCN(C(=O)CCOc1ccccc1)c1nc2c(F)cccc2s1 | -23.9% [at 50 µM]
16 | COc1cccc(C#Cc2ccc([C@@H]3[C@@H](C#N)N(C(=O)C4CCCC4)[C@@H]3CO)cc2)c1 | 17.6%

Row | SMILES | activity change, negative = cytotoxicity
17 | O=C1/C(=C/c2ccccc2)SC(=S)N1CC(=O)N1CCCCC1c1cccnc1 (stereo unspecified) | 26.6% [at 50 µM]
18 | CCCC#Cc1ccc([C@H]2[C@@H](C#N)N(C(=O)C3CCCCC3)[C@H]2CO)cc1 | -7.16%
19 | COc1cccc(C#Cc2ccc([C@@H]3[C@@H](C#N)N(C(=O)C4CCCCC4)[C@H]3CO)cc2)c1 | -0.859%
20 | O=C(N1CCCCC1)[C@@]1(CCS(=O)(=O)c2ccccc2)N=C(c2ccc(OCCCO)cc2)O[C@H]1c1ccccc1 | 1.84% [at 50 µM]
21 | C[C@@H]1CN([C@H](C)CO)C(=O)CCCn2cc(nn2)CO[C@H]1CN(C)C(=O)Nc1ccc(-c2cccs2)cc1 | 22.7%
22 | CCCC#Cc1ccc([C@@H]2[C@@H](C#N)N(S(=O)(=O)c3cccc(F)c3)[C@H]2CO)cc1 | 8.16%
23 | COc1cccc(C#Cc2ccc([C@@H]3[C@H](C#N)N(C(=O)c4ccccn4)[C@H]3CO)cc2)c1 | 11.8%
24 | Cc1ccc(S(=O)(=O)Nc2ccc3c(c2)nc(CCN2CCCC2)n3C)cc1 | -9.44% [at 50 µM]
25 | O=C1/C(=C/c2ccccc2F)SC(=S)N1CC(=O)N1CCCCC1c1cccnc1 (stereo unspecified) | 11% [at 50 µM]
26 | C[C@H](CO)N1C[C@H](C)[C@H](CN(C)C(=O)Nc2ccc(-c3cccs3)cc2)OCc2cnnn2CCCC1=O | 50.2%
27 | COc1ccc(S(=O)(=O)Nc2ccc3c(c2)CC(=O)N([C@@H](C)CO)C[C@@H](C)[C@@H](CN(C)Cc2ccc(-c4ccccc4)cc2)O3)cc1 | -8.32%
28 | CCSCCc1nnc(NC(=O)Nc2cccc(C(F)(F)F)c2)s1 | 5.07% [at 50 µM]
29 | C[C@H](CO)N1C[C@H](C)[C@@H](CN(C)Cc2ccc(C(F)(F)F)cc2)OCCCC[C@H](C)Oc2ccc(NS(=O)(=O)c3ccc(F)cc3)cc2C1=O | 4.54%
30 | C[C@H]1CN([C@@H](C)CO)C(=O)CCCn2nncc2CO[C@@H]1CN(C)C(=O)Nc1ccc(-c2cccs2)cc1 | 32.7%
31 | CC1(C)CC(=O)c2sc(NC(=O)CCS(=O)(=O)c3ccccc3)nc2C1 | -33.8% [at 50 µM]

Source: PubChem BioAssay AID743150 (Broad Institute, 2013)
